For orientation: AC50 means the concentration giving half of the maximal activity seen.

The source made the active and inactive calls. Rule for the calls: active = hit-call score of the fitted dose curve at least 0.9, where 1 is the maximum; inactive = score below 0.9.

One assay in a line: ATG_TGFb_CIS: Attagene CIS-FACTORIAL HepG2 Assay for human Transforming Growth Factor (TGF) (AID 2282967). Conditions: HepG2 Attagene CIS TGFb reporter, mRNA transcription; actives raise or lower the signal. The gist of the method:
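HepG2 cells transiently transfected with cis-promoter-driven multiple reporter units measure endogenous TF activity; reporter mRNA quantified at 24 h by RT-PCR, FAM labeling, HpaI digestion and capillary electrophoresis. Bidirectional fit vs DMSO.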
Turning to `CC(=O)C(C)O` (stereo unspecified), the call was inactive.

As to `CC1CCC(C(C)C)C(O)C1` (stereo unspecified), the outcome was inactive.

As to `COc1cc(Cl)c(OC)cc1N`, the molecule was classed as inactive.

Take `CC=CC=CCOC(=O)C(C)C`: the outcome was inactive.

Regarding `CCCCC(CC)COC(=O)c1ccc(O)cc1` (stereo unspecified), the molecule was called inactive.

Take `CCc1cc(C(C)(C)C)c(O)c(C(C)(C)C)c1`: the outcome was inactive.

Regarding `CCOC(=O)c1ccc(N)cc1`, the outcome was inactive.

With `CCNCCO`, the result was inactive.

On to `CCCSc1ccc2nc(NC(=O)OC)[nH]c2c1`, for which the molecule was classed as inactive.

For the molecule `OCc1ccc(Cl)cc1Cl`, the call was inactive.

Take `O=C(CS)OCCOC(=O)CS`: the molecule was classed as inactive.

Consider `OCCOCCN1CCN(C2=Nc3ccccc3Sc3ccccc32)CC1`, for which the molecule was called inactive.

With `CCCCC1CCC(O)CC1` (stereo unspecified), the outcome was inactive.

For the molecule `CCOC(=O)CC(C)O` (stereo unspecified), the molecule was called inactive.

As for `CCCCCCCCCC(C)C=O` (stereo unspecified), the call was inactive.

As to `CCOc1ccccc1O`, the molecule was called inactive.

As to `CC1=C(Br)C(=O)C(Br)=C/C1=C(/c1ccccc1S(=O)(=O)O)c1cc(Br)c(O)c(Br)c1C`, the molecule was classed as inactive.

For the molecule `Cc1ncc[nH]1`, the call was inactive.

For `COc1cc([C@@H]2c3cc4c(cc3[C@@H](O[C@@H]3O[C@@H]5CO[C@@H](C)O[C@H]5[C@H](O)[C@H]3O)[C@H]3COC(=O)[C@H]23)OCO4)cc(OC)c1O`, the molecule was called inactive.

As to `C=CC(C)(O)CCC=C(C)C` (stereo unspecified), the molecule was classed as inactive.

`CC1C2CC(CC2C2CCCC(O)C2)C1(C)C` (stereo unspecified): the molecule was called inactive.

As to `CN(C)CCOc1ccc(/C(=C(/CCCl)c2ccccc2)c2ccccc2)cc1`, the call was inactive.

For `Cc1ccc(S(N)(=O)=O)cc1`, the call was inactive.

On to `C[C@H]1O[C@@H](O[C@H]2[C@@H](O)C[C@H](O[C@H]3[C@@H](O)C[C@H](O[C@H]4CC[C@@]5(C)[C@H](CC[C@@H]6[C@@H]5C[C@@H](O)[C@]5(C)[C@@H](C7=CC(=O)OC7)CC[C@]65O)C4)O[C@@H]3C)O[C@@H]2C)C[C@H](O)[C@@H]1O`, for which the molecule was called inactive.

In the case of `CC(C)Nc1nc(N)nc(Cl)n1`, the outcome was inactive.

Turning to `CC(=O)CC(=O)Nc1ccccc1`, the result was inactive.

In the case of `C=C(CC(=O)O)C(=O)O`, the result was inactive.

Consider `O=C(Nc1ccc([N+](=O)[O-])cc1)Nc1ccc([N+](=O)[O-])cc1` (tested in a mixture with another compound), for which the molecule was classed as inactive.

Turning to `CCC(C)=O`, the molecule was classed as inactive.

As for `OCC(O)c1ccccc1` (stereo unspecified), the call was inactive.

Turning to `[O-]n1ccccc1=S.[O-]n1ccccc1=S.[Zn+2]`, the result was inactive.

Take `[Cl][Au]([Cl])[Cl]`: the outcome was inactive.

Turning to `COC(=O)c1ccc([N+](=O)[O-])cc1`, the outcome was inactive.

With `CCOC(=O)C1OC1c1ccccc1` (stereo unspecified), the molecule was classed as inactive.

As for `CCCCCCCCCCCCS(=O)(=O)Cl`, the call was inactive.

In the case of `CCOC(=O)CN`, the call was inactive.

On to `C=C(C)[C@@H]1CC=C(C)C(=O)C1`, for which the result was inactive.

On to `Nc1ccc2cc(S(=O)(=O)O)cc(O)c2c1N=Nc1ccccc1C(F)(F)F`, for which the molecule was called inactive.

Another assay is described as follows: ATG_VDRE_CIS: Attagene CIS-FACTORIAL HepG2 Assay for human Vitamin D Receptor Element (VDRE) (AID 2282968). Conditions: HepG2 VDRE cis-reporter transcription, actives raise or lower the signal. A digest of the protocol: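 Transiently transfected HepG2 cells carrying cis-regulated reporter transcription units were exposed for 24 h. Reporter mRNA was measured by RT-PCR with fluorescent labelling and capillary electrophoresis, and fitted in both directions against DMSO.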
In the case of `CC(=O)C(C)O` (stereo unspecified), the molecule was classed as inactive.

In the case of `CC1CCC(C(C)C)C(O)C1` (stereo unspecified), the call was inactive.

Turning to `COc1cc(Cl)c(OC)cc1N`, the molecule was classed as inactive.

Turning to `CC=CC=CCOC(=O)C(C)C`, the result was inactive.

In the case of `CCCCC(CC)COC(=O)c1ccc(O)cc1` (stereo unspecified), the result was inactive.

`CCc1cc(C(C)(C)C)c(O)c(C(C)(C)C)c1`: the molecule was called inactive.

On to `CCOC(=O)c1ccc(N)cc1`, for which the molecule was classed as inactive.

In the case of `CCNCCO`, the result was inactive.

Consider `CCCSc1ccc2nc(NC(=O)OC)[nH]c2c1`, for which the outcome was inactive.

`OCc1ccc(Cl)cc1Cl`: the outcome was inactive.

With `O=C(CS)OCCOC(=O)CS`, the molecule was classed as inactive.

Regarding `OCCOCCN1CCN(C2=Nc3ccccc3Sc3ccccc32)CC1`, the AC50 was 19.5 µM (active).

For `CCCCC1CCC(O)CC1` (stereo unspecified), the result was inactive.

For `CCOC(=O)CC(C)O` (stereo unspecified), the molecule was classed as inactive.

`CCCCCCCCCC(C)C=O` (stereo unspecified): the molecule was called inactive.

`CCOc1ccccc1O`: the call was inactive.

For the molecule `CC1=C(Br)C(=O)C(Br)=C/C1=C(/c1ccccc1S(=O)(=O)O)c1cc(Br)c(O)c(Br)c1C`, the AC50 was 40.8 µM (active).

Take `Cc1ncc[nH]1`: the call was inactive.

As for `COc1cc([C@@H]2c3cc4c(cc3[C@@H](O[C@@H]3O[C@@H]5CO[C@@H](C)O[C@H]5[C@H](O)[C@H]3O)[C@H]3COC(=O)[C@H]23)OCO4)cc(OC)c1O`, the outcome was inactive.

Take `C=CC(C)(O)CCC=C(C)C` (stereo unspecified): the result was inactive.

As for `CC1C2CC(CC2C2CCCC(O)C2)C1(C)C` (stereo unspecified), the result was inactive.

For `CN(C)CCOc1ccc(/C(=C(/CCCl)c2ccccc2)c2ccccc2)cc1`, the molecule was called inactive.

For `Cc1ccc(S(N)(=O)=O)cc1`, the molecule was called inactive.

On to `C[C@H]1O[C@@H](O[C@H]2[C@@H](O)C[C@H](O[C@H]3[C@@H](O)C[C@H](O[C@H]4CC[C@@]5(C)[C@H](CC[C@@H]6[C@@H]5C[C@@H](O)[C@]5(C)[C@@H](C7=CC(=O)OC7)CC[C@]65O)C4)O[C@@H]3C)O[C@@H]2C)C[C@H](O)[C@@H]1O`, for which the AC50 is 0.226 µM (active).

As to `CC(C)Nc1nc(N)nc(Cl)n1`, the molecule was called inactive.

In the case of `CC(=O)CC(=O)Nc1ccccc1`, the molecule was called inactive.

In the case of `C=C(CC(=O)O)C(=O)O`, the molecule was classed as inactive.

On to `O=C(Nc1ccc([N+](=O)[O-])cc1)Nc1ccc([N+](=O)[O-])cc1` (tested in a mixture with another compound), for which the result was inactive.

As to `CCC(C)=O`, the result was inactive.

Turning to `OCC(O)c1ccccc1` (stereo unspecified), the molecule was classed as inactive.

Take `[O-]n1ccccc1=S.[O-]n1ccccc1=S.[Zn+2]`: the molecule was classed as inactive.

For `[Cl][Au]([Cl])[Cl]`, the molecule was called inactive.

For the molecule `COC(=O)c1ccc([N+](=O)[O-])cc1`, the call was inactive.

As to `CCOC(=O)C1OC1c1ccccc1` (stereo unspecified), the call was inactive.

On to `CCCCCCCCCCCCS(=O)(=O)Cl`, for which the call was inactive.

In the case of `CCOC(=O)CN`, the result was inactive.

With `C=C(C)[C@@H]1CC=C(C)C(=O)C1`, the result was inactive.

With `Nc1ccc2cc(S(=O)(=O)O)cc(O)c2c1N=Nc1ccccc1C(F)(F)F`, the outcome was inactive.

Values taken from PubChem BioAssay (EPA / NIEHS).
